NTR1 agonist: agonists of human NTR1, primary screen, imaging, U2OS cells, beta-arrestin-GFP, high content; hit rate 0.17% among 330,000; NTR1-U2OS beta-arrestin-GFP spot imaging, agonist mode; Neurotensin receptor type 1 (Homo sapiens), P30989; activation, % at 20 µM;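 active = activation at or above 40% of the spot to cytoplasm intensity ratio, with at least 20 cells analyzed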;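 note: 0% = DMSO without peptide and 100% = 100 nM NTR1 peptide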
TLR4 MyD88 comp: inhibitors of TLR4-MyD88 association in cells, primary screen, cell-based, HeLa CL3-4, BLA complementation, FRET ratio; Toll-like receptor 4 (Homo sapiens) + Myeloid differentiation primary response protein …; HeLa CL3-4 TLR4/MyD88 BLA complementation; inhibition, % at 8.4 µM; hit rate 0.18% among 200,000; in the data active = inhibition above about 25%;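 note: 0% = vehicle and 100% = reference inhibitor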
ABHD5 PLIN5 PPI: ABHD5-PLIN5 interaction inhibitors, primary screen, cell lysate, split luciferase complementation, luminescence. Perilipin-5 (Homo sapiens) + 1-acylglycerol-3-phosphate O-acyltransferase ABHD5 (Homo …. Split G. princeps luciferase complementation, 4 h. inhibition, % at 4 µM. hit rate 0.78% among 360,000. AID 602281, 2012;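 active = inhibition above the mean inhibition across every tested compound plus 3 SD, cut at about 22% in these data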;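 note: 0% = DMSO only wells and the 100% control is not disclosed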
B2AR ag: beta2AR agonists driving receptor internalization, primary screen, cell-based, FAP fluorogen, flow cytometry; response, % (test concentration not listed); Am2.2-beta2AR cells; hit rate 0.43% among 340,000;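 active = response above a set limit, near 3 SD of response in nonfluorescent compounds, cut at about 42% in these data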
TLR9-MyD88 block: inhibitors of TLR9-MyD88 association in cells, primary screen, cell-based, CHO, BLA complementation, fluorescence; Toll-like receptor 9 (Homo sapiens) + Myeloid differentiation primary response protein …; CCF4 FRET ratio; inhibition, % at 4.98 µM; hit rate 0.21% among 340,000;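 active = inhibition above the mean over all tested compounds plus 3 SD, cut at about 21% in these data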;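 note: 0% = DMSO only wells and 100% = clavulanate BLA inhibitor control wells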
NOD2 RIPK2 PPI: NOD2-RIPK2 binding disruptors in cells, primary screen, fluorescence, CHO cells, BLA complementation; Receptor-interacting serine/threonine-protein kinase 2 (Homo sapiens), O43353; CCF4 ratio; inhibition, % at 4.98 µM; hit rate 0.38% among 360,000; AID 624267, 2012; in the data active = inhibition above about 21%;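 note: 0% = vehicle only and 100% = reference blocker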
B2AR ag CP1: beta2AR agonists via receptor internalization, confirmation, cell-based, FAP fluorogen, flow cytometry, single point, cherry pick 1; shares compounds with B2AR ag; Am2.2-beta2AR cells, FAP surface receptor; stronger effect = lower value; percent response (surface receptor), % at 10 µM; hit rate 25% among 1,100;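 active = surface receptor percent response at or below 58%, roughly 3 SD from nonfluorescent compounds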
B2AR FAP counter: counter-screen for beta-2AR agonists: fluorescence in Am2.2 cells; shares compounds with B2AR ag; FAP fluorogen flow cytometry, fluorescence counterscreen; stronger effect = lower value; calls only at 10 µM; 1,100 tested, under 10 active;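 active = percent response below a set limit in fluorescence channel 1 and below 50% in channel 8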
Active calls of the source: *; i = inactive; / = no result given; + = active, no number. Hits are enriched below; roughly 1.5% of the tested compounds scored in any of these assays.

SMILES	NTR1 agonist	TLR4 MyD88 comp	ABHD5 PLIN5 PPI	B2AR ag	TLR9-MyD88 block	NOD2 RIPK2 PPI	B2AR ag CP1	B2AR FAP counter
Cc1ccc(Cn2c(=N)n(CC(=O)c3ccc([N+](=O)[O-])cc3)c3ccccc32)cc1	12	10	-3	100*	2	-5	23*	+
CS(=O)(=O)c1ccc(-c2sc3ccccc3c2C#CCCO)cc1	10	/	-7	23	-18	3	/	/
COc1ccc(C2/C=C\CN(C(=O)c3ccccc3)CC(=O)N2Cc2cccc(F)c2)cc1 (centres undefined)	2	/	-5	4	3	6	101	i
CN1CCN(CCc2nc3cc(NC(=O)COc4ccc(Cl)cc4)ccc3n2C)CC1	0	/	0	47*	-16	-3	97	i
CC(C)(C)C1CCC(C(=O)Nc2ccccc2)CC1 (centres undefined)	2	-7	4	51*	-6	-4	64	i
Cc1ccc(-c2nc3ncccc3o2)cc1NC(=O)c1sc2ccccc2c1Cl	20	-7	5	45*	-9	-8	74	i
Cc1cc(C(O)c2ncc(-c3ccccc3F)[nH]2)ccc1F (centres undefined)	/	/	3	/	/	4	/	/
COc1ccc(C(CCNCc2ccccc2)c2ccc(F)cc2)cc1 (centres undefined)	4	14	8	16	-5	4	85	i
COC(=O)[C@@]12C[C@@H](CC(=O)N3CCSCC3)C(=O)N(Cc3ccccc3)C1=CCC(C)(C)C2	/	/	0	/	/	-3	/	/
CC(=O)Nc1ccc2c(c1)C(N1CC3CCC(CC3)C1)c1ccccc1-2 (centres undefined)	/	/	-10	43*	-6	-13	97	i
CC(C)(C)c1ccc(OCC(=O)Nc2ccc(-c3nc4cccnc4o3)cc2)cc1	1	-9	5	110*	-2	-6	40*	i
O=C(/C=C/c1ccc(F)cc1)c1cc(Br)ccc1O	3	/	-5	9	7	-3	/	/
COc1cccc(C(=O)N2CCC[C@H]2C(=O)N2CCC[C@H]2C(=O)NCc2ccccn2)c1	/	/	1	/	/	0	/	/
COc1ccc(N2CCN(C(=O)CN(C)S(=O)(=O)c3cc(C)ccc3OC)CC2)cc1	0	-13	1	4	-8	6	91	i
Cc1[nH]c(=O)[nH]c(=O)c1C=CC(=O)NC(CO)CS(=O)Cc1ccccc1 (centres undefined)	/	/	4	/	1	4	/	/
Cc1ccc(S(=O)(=O)Nc2cccc3ncccc23)cc1	1	/	1	4	-3	-11	/	/
COC(=O)C1=C(C(=O)OC)C(c2ccccc2O)c2sc(=O)[nH]c2S1 (centres undefined)	1	-1	-2	100*	2	-16	93	i
CCOC(=O)C1CCCN(C(=O)c2oc3ccccc3c2C)CC1 (centres undefined)	/	/	6	/	/	0	/	/
CC(C)CN(C(=O)c1ccc2c(c1)OCCO2)c1c(N)n(Cc2ccccc2)c(=O)[nH]c1=O	0	/	-6	66*	-5	-8	107	i
Cc1ccc(NC(=O)c2cc(N3C(=O)C=CC3=O)ccc2Cl)cc1C	0	3	4	79*	-13	-6	101	i
COc1ccc(S(=O)(=O)N2CCCCCC2)cc1Br	/	2	1	-1	-10	-10	/	/
COc1ccc(OCC(=O)Nc2ccc(NC(=O)c3cccs3)cc2)cc1	-2	/	-3	54*	-8	-3	74	i
CCOC(=O)[C@]12CCCC=C1N(Cc1cccc3ccccc13)C(=O)[C@H](CC(=O)NCc1ccccc1)C2	/	/	0	/	/	-6	/	/
C=CCn1c(SCC(=O)Nc2cc(C)on2)nc2ccccc21	/	/	-3	/	-12	-10	/	/
CCOc1ccc(NC(=O)CNC(=O)c2nn(-c3ccc(OC)c(OC)c3)c(=O)c3ccccc23)cc1	-2	/	-1	54*	-6	1	67	i
SMILES	NTR1 agonist	TLR4 MyD88 comp	ABHD5 PLIN5 PPI	B2AR ag	TLR9-MyD88 block	NOD2 RIPK2 PPI	B2AR ag CP1	B2AR FAP counter
COc1cc2oc3ccc(C#Cc4ccc(N)cc4)cc3c(=O)c2cc1OC	/	/	-4	17	-12	-2	/	/
COc1cc2nc(N3CCN(c4cc(C)ccc4C)CC3)nc(N)c2cc1OC	8	/	10	28	2	18	/	/
O=C(Nc1cccc(-c2nc3cccnc3s2)c1)C1c2ccccc2Oc2ccccc21	-1	-3	4	74*	-9	-2	44*	i
CCOc1ccccc1C(=O)N[C@H](C(=O)OCc1csc(CC(=O)Nc2ccc(C)cc2)n1)C(C)C	12	/	8	-3	-11	3	/	/
CCCCNC(=O)C1(C)CCCCN1C(=O)c1c(C)noc1C (centres undefined)	/	/	1	/	/	20	/	/
CC(Sc1nc(-c2ccccc2)cc(C(F)(F)F)n1)C(=O)N1CCOCC1 (centres undefined)	1	-6	3	91*	3	-1	14*	i
CCOC(=O)[C@]12CCCC=C1N(Cc1ccco1)C(=O)[C@H](CC(=O)NCc1cccc(C(F)(F)F)c1)C2	/	/	14	/	/	1	/	/
COc1ccc(C(OCC(O)CNC(C)c2ccccc2)c2ccc(OC)cc2)cc1 (centres undefined)	5	/	15	51*	0	3	114	i
COc1ccc([C@H]2/C=C\CN(C(=O)c3ccc(C)cc3)[C@@H](C)C(=O)N2Cc2ccc(F)cc2)cc1	7	/	1	15	-4	1	106	i
Cc1cc(NC(=O)CSc2nnc(COc3ccccc3)n2Cc2ccco2)no1	1	3	2	0	-7	-7	/	/
CC1=CC(C)(C)Nc2ccc(C)cc21	1	2	-2	4	1	6	/	/
CC(=O)c1c(-c2ccccc2)[nH]c2ccccc12	2	/	2	-3	-15	3	/	/
C=CCN1C(=O)c2oc3ccccc3c(=O)c2C1c1ccc(O)c(OC)c1 (centres undefined)	5	8	5	-14	-7	-7	123	i
Cc1cc(C)n2c(Nc3ccc4c(c3)OCCO4)c(CCc3ccccc3)nc2n1	/	/	3	/	/	-21	/	/
O=C(Nc1ccc(-c2nc3ncccc3o2)cc1)c1ccc([N+](=O)[O-])o1	15	/	-2	53*	-3	-12	28*	i

Compound activity (PubChem BioAssay)
